# Test results from PubChem BioAssay (NCATS).
# Unmarked numbers belong to inactive results. Records with an inconclusive call do not appear. Where a call stands in place of a potency, no number is given. Calls of active or inactive are those of the source. Calls follow the shape of the dose curve; as a rule, active = well fitted curve in the direction sought with a large enough effect; inconclusive = small, poorly fitted or top-dose-only effect, or another doubt; inactive = no such curve, though single readings can be large; an effect the other way counts as inactive or inconclusive.
# Experiments:
# [1] = qHTS to identify inhibitors of the type 1 interferon - major histocompatibility complex class I in skeletal muscle: primary screen against the NCATS Mechanism Interrogation Plate v5.0 (MIPE) Libary (AID 1347411); also: nearly all actives have a fitted effect of over 65% in size; also: potency is read from the fitted curve at half-maximal effect
# Method in brief: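 Luminescence from HiBiT-tagged endogenous HLA-B*08:01 served as the MHC class I read-out. CRISPR-engineered C25cl48 human myoblasts received 4.0 ng/ml IFN-beta plus compound for 24 hrs, with an 11-point, 1:3 series topping at 46 uM final.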
# [2] = molecular target: Calcium and integrin-binding protein 1 (Homo sapiens) (UniProt Q99828); assay: Primary qHTS for Identification of Calcium Integrin Binding Protein 1 (CIB1) Competitor (AID 1508620);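 also: GST tagged CIB1 binding a fluorescein labelled alphaIIb integrin peptide tracer; top concentration of the series differs between compounds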
# Method in brief: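 Fluorescence polarization competition: CIB1-GST (1 uM final) preincubated with compound 15 min at room temperature, then FITC-labeled alphaIIb peptide (100 nM final) added for another 15 min. Polarization read at Ex 480/Em 540.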
# [3] = molecular target: Protein phosphatase 1D (Homo sapiens) (UniProt O15297); assay: RapidFire Mass Spectrometry qHTS Assay for Modulators of WT P53-Induced Phosphatase 1 (WIP1) (AID 1347424);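 also: amount of dephosphorylated VEPPL-S-QETFS peptide product formed by WIP1; series mostly up to about 63 µM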
# Method in brief: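 WIP1 (10 nM final) was preincubated 1 h at room temperature with compounds in Tris-HCl pH 7.5, 30 mM MgCl2, TCEP, EGTA, BSA; 2 uM VEPPL-pS-QETFS phosphopeptide was added for 5 min, quenched with formic acid, and dephosphorylated product quantified by RapidFire MS.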
# [4] = molecular target: Protein phosphatase 1D (Homo sapiens) (UniProt O15297); assay: Rhodamine-PBP qHTS Assay for Modulators of WT P53-Induced Phosphatase 1 (WIP1) (AID 1347425)
# Method in brief: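 The read-out is the change in Rhodamine-PBP fluorescence (f1 - f0, ex 525/em 598 nm) as Pi is released, read each minute for 11 min. Final reaction: 5 nM WIP1, 10 uM phosphopeptide VEPPL-pS-QETFS, 10 uM Rh-PBP, 50 mM Tris-HCl pH 7.5, 30 mM MgCl2. Compound was preincubated with enzyme for 1 hour at room temperature.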
# [5] = Primary qHTS for inhibitors of La Crosse Virus (LACV) - induced cell death in SH-SY5Y cells (AID 1508616);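 also: top concentration of the series differs between compounds; higher means more rescue of cells from virus-induced death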
# Method in brief: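 Protection against LACV-induced cell death is scored in SH-SY5Y cells exposed to compounds and virus (0.01 MOI) for 6 days. Data normalized to virus-infected DMSO wells and virus-free DMSO wells.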
# [6] = molecular target: Calcium and integrin-binding protein 1 (Homo sapiens) (UniProt Q99828); assay: Confirmatory qHTS for Identification of Calcium Integrin Binding Protein 1 (CIB1) Competitor (AID 1508617); also: nearly all actives have a fitted effect of over 65% in size
# Method in brief: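 Compounds at up to 114 uM final met 1 uM GST-tagged CIB1 for 15 min at room temperature (HEPES pH 7.4, 5 mM CaCl2). FITC-labelled alphaIIb peptide, 100 nM, added; polarization read after 15 min more.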
# [7] = qHTS for inhibitors of adenylyl cyclases using a fission yeast platform: a pilot screen against the NCATS LOPAC library (AID 1347410)
# Method in brief: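 S. pombe CHP2027 (AC9-GNAS-PDE4D2) carrying a PKA-repressed fbp1-GFP reporter was exposed to LOPAC compounds (final up to 57 µM) for 18 h at 30C in the dark, in EMM with histidine, lysine and uracil; GFP gain-of-signal read by laser scanning cytometry.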
# [8] = Validation qHTS assay for inhibitors of Activation Induced Cytidine Deaminase (AID): UDG Counterscreen signal (AID 1347427)
# Method in brief: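 Counterscreen read of UDG activity (2 U/mL, 4/3x) in the FRET deamination format with AID (1 uM, 4/3x), DJC20/DJC23 substrates (250 nM, 4x), 4 h at room temperature. NaOH stop, fluorescence at 560 ex/665 em.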
# [9] = molecular target: Single-stranded DNA cytosine deaminase (Homo sapiens) (UniProt Q9GZX7); assay: Validation qHTS assay for inhibitors of Activation Induced Cytidine Deaminase (AID): AID signal (AID 1347429)
# Method in brief: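 Fluorescence at 540 nm excitation and 590 nm emission reports ssDNA cytosine deamination by AID, with UDG in the same well. Compound-treated reactions ran 4 hr at room temperature with DJC20/DJC23 substrate, followed by 30 min NaOH treatment.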
# [10] = molecular target: Calcium and integrin-binding protein 1 (Homo sapiens) (UniProt Q99828); assay: Validation qHTS for Identification of Calcium Integrin Binding protein 1 (CIB1) Competitor (AID 1508618)
# Method in brief: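 CIB1-GST (1 uM final) incubated 15 min at room temperature with compounds (up to 114 uM), then FITC-labelled alphaIIb peptide (100 nM) added. FP read (Ex 480/Em 540) after 15 min, pH 7.4 buffer containing 5 mM CaCl2.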
# Sequence of Calcium and integrin-binding protein 1 (Homo sapiens) (Q99828 whole entry, looked up): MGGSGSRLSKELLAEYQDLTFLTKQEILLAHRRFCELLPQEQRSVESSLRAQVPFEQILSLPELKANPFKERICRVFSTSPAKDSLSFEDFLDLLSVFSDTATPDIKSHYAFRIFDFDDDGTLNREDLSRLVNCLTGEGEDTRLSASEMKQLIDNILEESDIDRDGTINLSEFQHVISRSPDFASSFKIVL
# Sequence of Protein phosphatase 1D (Homo sapiens) (O15297 whole entry, looked up): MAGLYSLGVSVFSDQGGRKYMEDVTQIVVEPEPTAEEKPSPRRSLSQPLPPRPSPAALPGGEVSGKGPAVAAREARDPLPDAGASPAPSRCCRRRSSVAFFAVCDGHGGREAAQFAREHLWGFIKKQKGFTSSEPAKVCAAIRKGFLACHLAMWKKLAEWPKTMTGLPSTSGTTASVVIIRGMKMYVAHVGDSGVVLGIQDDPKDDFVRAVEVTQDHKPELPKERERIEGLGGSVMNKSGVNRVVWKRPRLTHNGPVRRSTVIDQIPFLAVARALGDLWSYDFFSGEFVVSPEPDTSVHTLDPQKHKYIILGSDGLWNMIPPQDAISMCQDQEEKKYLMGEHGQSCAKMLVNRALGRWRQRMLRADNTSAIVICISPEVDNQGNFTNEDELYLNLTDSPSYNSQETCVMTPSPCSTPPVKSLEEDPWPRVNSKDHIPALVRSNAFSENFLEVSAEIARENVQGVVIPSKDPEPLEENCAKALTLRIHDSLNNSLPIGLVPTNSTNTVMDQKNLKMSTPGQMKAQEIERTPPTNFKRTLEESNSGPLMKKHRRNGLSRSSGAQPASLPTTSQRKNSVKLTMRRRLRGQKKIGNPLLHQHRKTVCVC
# Sequence of Single-stranded DNA cytosine deaminase (Homo sapiens) (Q9GZX7 whole entry, looked up): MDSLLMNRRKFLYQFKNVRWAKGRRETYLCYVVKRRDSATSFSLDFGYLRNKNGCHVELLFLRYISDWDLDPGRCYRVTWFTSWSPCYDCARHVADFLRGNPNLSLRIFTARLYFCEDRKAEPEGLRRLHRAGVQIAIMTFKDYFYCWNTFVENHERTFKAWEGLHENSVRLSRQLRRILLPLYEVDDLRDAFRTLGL
structure (smiles),measurement,setting,value
COc1ccc(C(=O)CC2(O)C(=O)Nc3c(Cl)ccc(Cl)c32)cc1 (centres undefined),Potency,[1],inactive
O=C(O)C1(Cc2cccc(Nc3nccs3)n2)CCC(Oc2cccc(Cl)c2F)CC1 (centres undefined),Potency,[1],inactive
same,outcome,[2],inactive
CC(C)Nc1cc(C(F)(F)F)cc2nc(NC(=O)c3cccnc3)nn12,Potency,[1],inactive
same,outcome,[2],inactive
CNC(=O)c1c(F)cccc1Nc1nc(Nc2cc3c(cc2OC)CCN3C(=O)CN(C)C)nc2[nH]ccc12,Potency,[1],7.39 µM (active)
Nc1nc(-c2nn(Cc3ccccc3F)c3ncccc23)nc(N)c1N1CCOCC1,Potency,[1],inactive
NCC(=O)Nc1ccc(-n2nc(C(F)(F)F)cc2-c2ccc3c(ccc4ccccc43)c2)cc1,Potency,[1],inactive
Cc1c(C)n(Cc2ccc(-c3ccccc3C(=O)O)cc2)c2ccc(C(=O)N[C@@H](C)c3ccc([N+](=O)[O-])cc3)cc12,Potency,[1],inactive
CC(=O)SC[C@@H](C)C(=O)N1CCC[C@H]1C(=O)N[C@@H](Cc1ccccc1)C(=O)O,Potency,[1],inactive
same,Potency,[3],inactive
same,outcome,[4],inactive
same,outcome,[5],inactive
same,outcome,[2],inactive
CCOC(=O)C1=C(C)NC2=C(C(=O)CC(C)(C)C2)C1c1ccc(-c2ccccc2)cc1 (centres undefined),Potency,[1],3.3 µM (active)
COc1cc2c(Oc3ccc4[nH]c(C)cc4c3F)ncnc2cc1OCCCN1CCCC1,Potency,[1],20.8 µM (active)
CCN(CC)CCCCNc1ncc2cc(-c3cc(OC)cc(OC)c3)c(NC(=O)NC(C)(C)C)nc2n1,Potency,[1],29.4 µM (active)
same,outcome,[2],inactive
Cc1nc2ccc(CN(C)c3ccc(C(=O)N[C@@H](CCC(=O)O)C(=O)O)s3)cc2c(=O)[nH]1,Potency,[1],inactive
same,Potency,[3],inactive
same,outcome,[4],inactive
same,outcome,[5],inactive
Cc1cn(-c2cc(NC(=O)c3ccc(C)c(Nc4nccc(-c5cccnc5)n4)c3)cc(C(F)(F)F)c2)cn1,Potency,[1],inactive
same,outcome,[2],inactive
OCc1ccc(-c2ccc(-c3ccc(CO)s3)o2)s1,Potency,[1],33 µM (active)
same,Potency,[6],inactive
same,outcome,[2],inactive
NC(=O)c1c(OCc2c(F)cc(Br)cc2F)nsc1NC(=O)NCCCCN1CCCC1,Potency,[1],33 µM (active)
same,outcome,[2],inactive
CN1CC[C@@H](c2c(O)cc(O)c3c(=O)cc(-c4ccccc4Cl)oc23)[C@@H](O)C1,Potency,[1],0.739 µM (active)
CN(C)CCCN=c1c2ccccc2n(C)c2[nH]c(=O)n(C)c(=O)c12,Potency,[1],16.5 µM (active)
COc1ccc(CC2c3cc(OC)c(OC)cc3CC[N+]2(C)CCC(=O)OCCCCCOC(=O)CC[N+]2(C)CCc3cc(OC)c(OC)cc3C2Cc2ccc(OC)c(OC)c2)cc1OC (centres undefined),Potency,[1],inactive
O=C(O)CCCc1c[nH]c2ccccc12,Potency,[1],inactive
CC[C@@]1(O)C(=O)OCc2c1cc1n(c2=O)Cc2cc3cc(O)ccc3nc2-1,Potency,[1],3.3 µM (active)
COc1cc(-c2nn(C3CCC(N4CCN(C(C)=O)CC4)CC3)c3ncnc(N)c23)ccc1NC(=O)c1cc2ccccc2n1C (centres undefined),Potency,[1],inactive
O=C(CCCCCCC(=O)Nc1ccc([C@H]2O[C@@H](CSc3nc(-c4ccccc4)c(-c4ccccc4)o3)C[C@@H](c3ccc(CO)cc3)O2)cc1)NO,"activity change, negative = inhibition",[1],14.6% [at 8.44 µM]
same,outcome,[2],inactive
CN1CCN(Cc2ccc(NC(=O)Nc3ccc(Oc4cc(NC(=O)C5CC5)ncn4)cc3)cc2C(F)(F)F)CC1,Potency,[1],0.415 µM (active)
same,outcome,[2],inactive
CCc1cc2c(cc1N1CCC(N3CCOCC3)CC1)C(C)(C)c1[nH]c3cc(C#N)ccc3c1C2=O,Potency,[1],inactive
same,outcome,[2],inactive
CNC(=O)CN1CCC(Oc2cc3c(Nc4cccc(Cl)c4F)ncnc3cc2OC)CC1,Potency,[1],inactive
same,outcome,[2],inactive
CCN(CC)CCNC(=O)c1ccc2nc(-c3ccccc3)c(-c3ccc(CN4CCC(n5c(=O)[nH]c6ccccc65)CC4)cc3)nc2c1,Potency,[1],6.58 µM (active)
same,outcome,[2],inactive
O=c1c2ccccc2nc2n1CCc1c-2[nH]c2ccccc12,outcome,[7],inactive
same,outcome,[8],inactive
same,outcome,[9],inactive
same,outcome,[5],inactive
same,outcome,[10],inactive
COc1ccc(F)c(F)c1C(=O)c1cnc(NC2CCN(S(C)(=O)=O)CC2)nc1N,Potency,[1],2.94 µM (active)
COCCn1c2c([n+](Cc3cnccn3)c1C)C(=O)c1ccccc1C2=O,Potency,[1],2.34 µM (active)
NC(=O)c1cccc2cn(-c3ccc([C@@H]4CCCNC4)cc3)nc12,Potency,[1],inactive
same,outcome,[2],inactive
CC[C@H](CO)Nc1nc(NCc2ccccc2)c2ncn(C(C)C)c2n1,Potency,[1],29.4 µM (active)
C=CC(=O)Nc1cc2c(Nc3ccc(F)c(Cl)c3)ncnc2cc1OCCCN1CCOCC1,Potency,[1],11.7 µM (active)
same,Potency,[3],inactive
same,outcome,[4],inactive
same,outcome,[2],inactive
CC(C)c1noc(N2CCC(COc3ccc(-c4ccc(S(C)(=O)=O)cc4)nc3)CC2)n1,Potency,[1],inactive
CNC(=O)c1nn(C)c2c1C(C)(C)Cc1cnc(Nc3ccc(N4CCN(C)CC4)cc3)nc1-2,Potency,[1],5.23 µM (active)
CCCCCCCCCC(=O)N[C@@H](Cc1c[nH]c2ccccc12)C(=O)N[C@H](CC(N)=O)C(=O)N[C@@H](CC(=O)O)C(=O)N[C@@H]1C(=O)NCC(=O)N[C@@H](CCCN)C(=O)N[C@@H](CC(=O)O)C(=O)N[C@H](C)C(=O)N[C@@H](CC(=O)O)C(=O)NCC(=O)N[C@H](CO)C(=O)N[C@@H]([C@@H](C)CC(=O)O)C(=O)N[C@@H](CC(=O)c2ccccc2N)C(=O)O[C@@H]1C,Potency,[1],inactive
CC(=O)Nc1sc2c(c1-c1nc3ccccc3s1)CNC2,Potency,[6],inactive
same,outcome,[2],inactive
